Source: the supplement of paper PMC6522484
± gives the standard deviation of the averaged measurements.

Experiments:
[1] = test system: DLD1; assay: cell viability (CellTiter-Glo) relative to plate median (fraction of plate median); higher = more viable cells; conditions: 5 µM; treatment time 24 h; reporter: 7TFP
Outline: (§1)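 Each entry is a luminescence signal normalised to the plate median, averaged over independent replicates. The replicate count was two, and the cells were colorectal cancer lines with stable lentiviral TCF/Wnt firefly luciferase reporters exposed to library compounds at a final 5 µM for 24 h. Firefly luciferase and CellTiterGlo were measured on parallel plates.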

[2] = test system: HCT116; assay: as above; conditions: 5 µM; treatment time 24 h; reporter: TCF4/Wnt
Outline: as §1

[3] = test system: SW480; assay: as above; conditions: 5 µM; treatment time 24 h; reporter: 7TFP
Outline: as §1

[4] = test system: DLD1; assay: TCF/Wnt firefly luciferase reporter signal relative to plate median (fraction of plate median); higher = higher Wnt reporter signal; conditions: 5 µM; treatment time 24 h; reporter: 7TFP
Outline: as §1

[5] = test system: SW480; assay: as above; conditions: 5 µM; treatment time 24 h; reporter: 7TFP
Outline: as §1

SMILES | cell viability [1] | cell viability [2] | cell viability [3] | TCF/Wnt firefly luciferase reporter signal [4] | TCF/Wnt firefly luciferase reporter signal [5]
CO/N=C1\C[C@]2(C[C@@H]3C[C@@H](C/C=C(\C)C[C@@H](C)/C=C/C=C4\CO[C@@H]5[C@H](O)C(C)=C[C@@H](C(=O)O3)[C@]45O)O2)O[C@H](/C(C)=C/C(C)C)[C@H]1C | 0.891 ± 0.0092 | 0.921 ± 0.019 | 0.896 ± 0.042 | 0.939 ± 0.24 | 0.932 ± 0.11
COc1cc2nc(N(C)CCCNC(=O)C3CCCO3)nc(N)c2cc1OC (stereo not given) | 1.01 ± 0.12 | 0.973 ± 0.053 | 0.985 ± 0.035 | 0.972 ± 0.069 | 0.905 ± 0.053
COc1cc(OC)cc(OC)c1 | 1.03 ± 0.028 | 1.02 ± 0.028 | 1.015 ± 0.0071 | 1.13 ± 0.028 | 1.1 ± 0.11
CCOc1ccc(C(=O)c2ccc(OC)c(O)c2O)cc1 | 1.01 ± 0.052 | 1.07 ± 0.028 | 1 ± 0.038 | 0.966 ± 0.025 | 1.03 ± 0.021
O=c1c(O)c(-c2ccc(O)cc2)oc2ccccc12 | 0.975 ± 0.05 | 1.16 ± 0.05 | 1.01 ± 0.034 | 1.05 ± 0.028 | 0.957 ± 0.047
Cc1c(C(=O)O)c(O)cc2c1C(=O)c1c(O)c([C@@H]3O[C@H](CO)[C@@H](O)[C@H](O)[C@H]3O)c(O)c(O)c1C2=O | 0.97 ± 0.032 | 1.01 ± 0.089 | 0.9855 ± 0.0078 | 1.08 ± 0.17 | 1.07 ± 0.14
COc1ccc(CCC(=O)c2c(O)cc(O[C@@H]3O[C@H](CO)[C@@H](O)[C@H](O)[C@H]3O[C@@H]3O[C@@H](C)[C@H](O)[C@@H](O)[C@H]3O)cc2O)cc1O | 0.96 ± 0.085 | 1.01 ± 0.024 | 0.975 ± 0.036 | 0.945 ± 0.079 | 1.04 ± 0.028
CC(=O)O[C@]1(C)CC[C@@]23C[C@H]1C(C)(C)[C@@H]2CC[C@H]3C | 0.986 ± 0.035 | 0.918 ± 0.033 | 1 ± 0.067 | 1.05 ± 0.086 | 0.934 ± 0.017
Cc1ncc(C[n+]2csc(CCO)c2C)c(N)n1 | 0.981 ± 0.041 | 0.978 ± 0.088 | 1.005 ± 0.0071 | 0.926 ± 0.011 | 0.946 ± 0.02
Cn1nnnc1SCC1=C(C(=O)O)N2C(=O)[C@@H](NC(=O)[C@H](OC=O)c3ccccc3)[C@H]2SC1 | 1.02 | 0.932 ± 0.056 | 1.03 ± 0.044 | 0.9225 ± 0.00071 | 0.992 ± 0.04
